ABHD5-PLIN5 inh: ABHD5-PLIN5 interaction inhibitors, primary screen, cell lysate, split luciferase complementation, luminescence | Perilipin-5 (Homo sapiens) + 1-acylglycerol-3-phosphate O-acyltransferase ABHD5 (Homo … | Split G. princeps luciferase complementation, 4 h | inhibition, % at 4 µM | actives 0.78% (n = 360,000) | AID 602281, 2012;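 active = inhibition above the mean inhibition across every tested compound plus 3 SD, cut at about 22% in these data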
KKLEB cytotox: cytotoxicity in KKLEB CF airway cells, primary screen, cytotoxicity control for CF NF-kB inhibitor project, cell-based, uHTS, fluorescence assay plates | KKLEB CF airway cells viability, ATPlite luminescence, overnight; stronger effect = lower value; cells stimulated with P. aeruginosa culture filtrate | activity change (cytotoxicity), % at 5 µM | actives 0.36% (n = 360,000) | AID 602141, 2011;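 active = corrected activity change at or below -50% at 5 µM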
MITF TRPM1 inh: inhibitors of MITF-dependent TRPM1 promoter reporter, primary screen, cell-based, SK-MEL-5, single point, luciferase; AID 488899, 2010; inhibition, % at 12.5 µM; actives 0.83% (n = 330,000); SK-MEL-5 TRPM1 promoter luciferase, 24 h;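 active = mean inhibition across replicates of 60% or more, whatever share of single replicates reaches that level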
Peg3 prom inh: Peg3 promoter-driven luciferase inhibitors, primary screen, cell-based, HeLa, luciferase luminescence. AID 588405, 2011. actives 1.7% (n = 360,000). HeLa PEG-Prom luciferase reporter, overnight. inhibition, % at 20 µM;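 active = inhibition of at least 50% at 20 µM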
HIF-2a block: HIF-2a reporter inhibitors, primary screen, luminescence, 786-0 RCC cells; 786-0 RCC cells HIF-2a reporter, luciferase luminescence, overnight; inhibition, % at 18.8 µM; actives 0.72% (n = 360,000); AID 624352, 2012;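 active = inhibition of the luminescence signal of 40% or more relative to plate controls, in a single-dose primary screen at 18.75 µM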
CF NFkB block: inhibitors of PAF-induced NF-kB signaling, primary screen, cell-based, GFP fluorescence, uHTS; inhibition, % at 5 µM; AID 588850, 2011; actives 0.86% (n = 360,000); KKLEB NF-kB-GFP reporter, GFP fluorescence overnight;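 active = at least 50% inhibition at 5 µM, scaled per plate between neutral and stimulator controls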;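 note: PAF is a Pseudomonas aeruginosa culture filtrate used as stimulus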
Numbers stand for hits; n = inactive; x = not tested or not shown. Hits are enriched below; roughly 3% of the tested compounds scored in any of these assays.

SMILES	ABHD5-PLIN5 inh	KKLEB cytotox	MITF TRPM1 inh	Peg3 prom inh	HIF-2a block	CF NFkB block
COc1ccc(Cl)cc1Nc1nc(N)c2ccccc2n1	n	n	n	n	n	n
CN1CCN(c2ccc(NC(=O)COc3ccccc3[N+](=O)[O-])cc2)CC1	n	n	n	n	n	n
Nc1ncnc2c1ncn2[C@@H]1O[C@H](CO)C[C@H]1O	n	n	n	n	n	n
Cc1ccccc1Oc1ccc2c(c1)[C@@H]1C[C@H](N(C)C(=O)c3ccc(C#N)cc3)[C@H]([C@H](C)O)C(=O)N1CC2	n	n	n	n	n	n
O=C(Nc1sc2c(c1C(=O)N1CCOCC1)CCCCC2)c1cccnc1	n	n	n	n	n	n
COc1cccc(-c2cnc3c(NC=O)cc(-c4ccc(O)c(OC)c4)cn23)c1	n	n	x	69	n	n
O=C(/C=C/Nc1ccccc1O)c1ccco1	n	n	n	n	n	n
O=C(c1cc2cc(Cl)cc(Cl)c2oc1=O)N1CCOCC1	n	n	n	55.2	n	n
COc1ccc(N=C2NC(=O)/C(=C\C=C\c3ccco3)S2)cc1	22	n	n	n	n	n
Cc1ccc(C(=O)Nc2ccc(CC(=O)O)cc2)o1	n	n	n	n	n	n
COc1ccccc1NS(=O)(=O)c1cc(-c2cnc(C3CC3)o2)ccc1C	n	n	n	52	n	n
Cc1cc2c(N=NC(=O)CCc3ccccc3)c(O)[nH]c2cc1Br	n	n	n	n	n	n
COc1ccccc1NC(=O)N(Cc1cccs1)Cc1cc2cc3c(cc2[nH]c1=O)OCO3	n	n	n	53	n	n
COCCN(C(=O)CCC(=O)Nc1cc(C)on1)C(C(=O)NC1CCCC1)c1ccccc1C (stereo unspecified)	n	n	n	n	n	n
CCN1CCN(CCNC(=O)c2ccc(/C=C3/Sc4ccccc4N(Cc4ccccc4C)C3=O)cc2)CC1	n	-76.9	n	86.6	n	n
CCCc1cc(=O)[nH]c(SCC(=O)Nc2cc(S(=O)(=O)N3CCCCC3)ccc2Cl)n1	n	n	n	n	n	n
O=C1C=C(NCc2ccc(Cl)c(Cl)c2)CC1	n	n	n	n	n	n
CCCCCCCCCn1c2c(c(=N)c3c1CCC3)CCCC2	n	-56	92	104	n	n
Cc1cc(NC(=O)c2ccc(Cl)cc2)c(C)cc1O	n	n	n	n	n	n
CC(=O)Nc1ccc(S(=O)(=O)N2CCN(c3nc(NC4CCCC4)c4ccccc4n3)CC2)cc1	n	n	n	85	n	n
O=C(Nc1ccc(F)cc1)Nc1nnc(-c2ccncc2)s1	n	n	n	n	n	85
CC(C)CN(C(=O)COC(=O)c1ccc(Br)cc1)c1c(N)n(Cc2ccccc2)c(=O)[nH]c1=O	n	n	n	63	n	n
CC(=O)NCc1ccc(C(=O)CCl)cc1	n	n	n	53	n	n
O=C(NNC(=O)c1c(F)cccc1F)c1ccccc1-n1cccc1	n	n	n	n	n	n
COc1ccc(C(C#N)=C2C=C(Cl)C(=NO)C=C2Cl)cc1	n	n	x	n	n	67.7
C/C(=N\NC(=O)c1cc(C)nc2ccccc12)c1ccccn1	n	n	88.9	n	n	n
